According to PubChem BioAssay (NCATS):
Inconclusive results are not listed. Active and inactive are the calls of the source. The call rests on the fitted dose curve; in most records, active means well fitted inhibition curve with a large enough effect; inconclusive means small, poorly fitted or top-dose-only effect; inactive means no such curve, though single readings can be large or run the other way.

Target: N-terminal Xaa-Pro-Lys N-methyltransferase 1 (Homo sapiens) (UniProt Q9BV86)
Assay: qHTS Assay for Inhibitors of N-terminal methyltransferase 1 (NTMT1): LOPAC validation of the NTMT1 SAHH-coupled ThioGlo3 Assay (AID 1347143);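 further: SAH from peptide methylation measured as thiol fluorescence via SAHH coupling and ThioGlo3; nearly all actives have a fitted effect of over 70% in size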
Conditions: recombinant NTMT1, SAHH-coupled ThioGlo3 fluorescence; series mostly up to 114 µM; activity change, negative = inhibition: at the top concentration
Outline: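 Steps: dispense 125nM NTMT1; pin-transfer test compounds at several concentrations, with 1uM RCC1-6 peptide as control; incubate 1 min; start with reagent holding 100uM SAM, 10uM SAHH, 15uM ThioGlo3; read at 0 and 30 min.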
On the % scale 0 is the no-effect control and ±100 the full control effect; potency means the concentration at half of the fitted maximal effect.

Sequence of N-terminal Xaa-Pro-Lys N-methyltransferase 1 (Homo sapiens) (Q9BV86 whole entry, looked up): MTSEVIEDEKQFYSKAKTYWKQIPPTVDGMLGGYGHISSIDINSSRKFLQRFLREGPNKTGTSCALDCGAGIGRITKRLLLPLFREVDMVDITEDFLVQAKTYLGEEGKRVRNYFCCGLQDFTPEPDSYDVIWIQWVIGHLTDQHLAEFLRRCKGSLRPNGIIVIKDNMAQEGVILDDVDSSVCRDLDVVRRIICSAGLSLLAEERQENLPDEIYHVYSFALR

Row | Structure (SMILES) | activity change, negative = inhibition | Potency
1 | COc1cccc(OC)c1OCCNCC1COc2ccccc2O1 (stereo not given) | -26.7% (inactive) | –
2 | N[C@@H](CC(=O)O)C(=O)O | -7.62% (inactive) | –
3 | OC[C@H]1O[C@@H](n2cnc3c(NC4CCCCC4)ncnc32)[C@H](O)[C@@H]1O | -7.61% (inactive) | –
4 | CCCCCCCCCCCCCCCC(=O)OC(CC(=O)O)C[N+](C)(C)C (stereo not given) | -24.6% (inactive) | –
5 | Cc1ccc(O)c(N=Nc2ccccc2)n1 | – | 50.1 µM (active)
6 | O=C(O)CNC(=O)C(CS)Cc1ccccc1 (stereo not given) | 2270% (inactive) | –
7 | CC(C)(C=O)Cc1cc(C(C)(C)C)c(O)c(C(C)(C)C)c1 | -6.32% (inactive) | –
8 | CN(CCCOc1ccc(Cc2ccccc2)cc1)CCC(=O)O | -20.2% (inactive) | –
9 | O=C1C(SCCO)=C(SCCO)C(=O)c2ccccc21 | 217% (inactive) | –
10 | COc1cc2c(CCNC(C)=O)c[nH]c2cc1Cl | -21.2% (inactive) | –
11 | Cc1ccc(S(=O)(=O)/C=C/C#N)cc1 | – | 5.62 µM (active)
12 | O=C(Nc1ccccc1)c1cc([N+](=O)[O-])ccc1Cl | -23.5% (inactive) | –
13 | Cn1cc(C2=C(c3ccc(Cl)cc3Cl)C(=O)NC2=O)c2ccccc21 | -5.55% (inactive) | –
14 | O=[N+]([O-])c1ccc2c(c1)S(=O)(=O)C=C2 | – | 44.7 µM (active)
15 | CCCCCCCCc1ccc(-c2ccc(C(=O)O)cc2)cc1 | – | 50.1 µM (active)
16 | C=CCc1cccc(/C=N/NC(=O)CN2CCN(Cc3ccccc3)CC2)c1O | -15.2% (inactive) | –
17 | CCCCCCCC/C=C\CCCCCCCC(=O)NCCO | -27% (inactive) | –
18 | O=C(Nc1ccc2[nH]ncc2c1)C1CCC1 | -21% (inactive) | –
19 | CN1CC(=O)N/C1=N/C(=O)Nc1cccc(Cl)c1 | -2.19% (inactive) | –
20 | CC12C(=O)OC(=O)C1(C)C1CCC2O1 (stereo not given) | -8.7% (inactive) | –
